Compound activity (PubChem)
The list is not random: actives were taken first. Their share in the collection is about 1.5%.
BCLXL inh – blocks human Bcl-xL binding to Bim BH3 peptide; GST-Bcl-xL / FITC-Bim BH3 peptide fluorescence polarization; inhibition, % at 10.9 µM; hit rate 0.7% among 320,000; AID 2129;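 active = inhibition above the mean of all tested compounds plus 3 SD, cutoff set per campaign, cut at about 30% in these data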;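 note: 0% = DMSO wells and 100% = unlabeled Bim-BH3 peptide competitor; inhibitors lower millipolarization by displacing the labeled peptide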
Target sequence (Q07817 whole entry, looked up): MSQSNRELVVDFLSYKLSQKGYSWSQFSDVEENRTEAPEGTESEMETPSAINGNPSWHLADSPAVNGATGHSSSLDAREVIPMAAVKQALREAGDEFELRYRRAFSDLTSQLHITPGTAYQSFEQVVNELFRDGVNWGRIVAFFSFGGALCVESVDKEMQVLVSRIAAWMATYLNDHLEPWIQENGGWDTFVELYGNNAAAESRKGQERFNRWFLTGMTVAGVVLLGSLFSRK
GLD-1 TGE inh – GLD-1-TGE RNA interaction inhibition (C. elegans) | Q17339 | hit rate 0.44% among 320,000 | purified GLD-1 + fluorescein TGE RNA, fluorescence polarization | AID 2280 | inhibition, % at 5.96 µM;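 active = percent inhibition above a per-plate cutoff, the plate mean of test compounds plus 3 SD, cut at about 30% in these data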;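 note: 0% = DMSO wells with GLD-1 and probe and 100% = wells lacking GLD-1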
MEX-5 binding – C. elegans MEX-5 TCR-2 RNA binding activity | Q9XUB2 | MEX-5/FITC-TCR2 RNA binding, fluorescence polarization; stronger effect = lower value | activity score (negative = inhibition of binding), % at 10 µM | hit rate 0.38% among 300,000;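 active = inhibition past about -25% in most replicates, and total fluorescence under double the plate's negative control median, limit read from the data; inconclusive = replicates evenly split on the limit, or fluorescence at least double controls; inactive = too little inhibition in most replicates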;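 note: 0% = DMSO and -100% = 5 µM competing unlabeled TCR2 RNA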
EBV gp42 inh – blocks Epstein-Barr virus glycoprotein 42 binding | inhibition, % (tested at 21.74 µM) | hit rate 0.42% among 220,000 | Fluorescence polarization binding assay, mP read-out; in the data active = inhibition above about 50%
MCL1-BIM inh – MCL1-BIM-BH3 interaction inhibition (human). hit rate 0.68% among 320,000. AID 2057. GST-MCL1 / FITC-Bim-BH3 fluorescence polarization. inhibition, % at 10.9 µM. Q07820;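 active = inhibition above the mean inhibition of all tested compounds plus 3 SD, set per campaign, cut at about 40% in these data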;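 note: 0% = DMSO wells and 100% = unlabeled Bim-BH3 peptide control; higher means more loss of mP so more displacement of Bim peptide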
Target sequence (Q07820 whole entry, looked up): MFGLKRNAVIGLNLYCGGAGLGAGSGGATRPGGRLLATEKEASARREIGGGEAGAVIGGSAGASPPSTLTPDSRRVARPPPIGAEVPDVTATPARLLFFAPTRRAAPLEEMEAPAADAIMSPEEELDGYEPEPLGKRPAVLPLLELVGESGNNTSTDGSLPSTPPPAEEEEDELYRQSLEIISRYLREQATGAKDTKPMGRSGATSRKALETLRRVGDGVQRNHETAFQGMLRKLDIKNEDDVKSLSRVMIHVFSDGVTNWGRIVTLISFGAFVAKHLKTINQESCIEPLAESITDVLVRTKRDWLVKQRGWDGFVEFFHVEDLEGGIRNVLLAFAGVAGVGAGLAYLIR
eLon inh – E. coli protease La inhibition | inhibition, % at 7.94 µM | hit rate 0.42% among 360,000 | AID 602123 | purified E. coli Lon protease, fluorescence polarization | P0A9M0; in the data active = inhibition above about 13%, passing the limit was not always enough;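 note: 0% = enzyme with probe and DMSO and 100% = no enzyme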
* hit, by the source's call; ? = inconclusive; / = not tested or not shown.

SMILES | BCLXL inh | GLD-1 TGE inh | MEX-5 binding | EBV gp42 inh | MCL1-BIM inh | eLon inh
O=C1CCCN1CC(O)CS(=O)(=O)Cc1ccc(Cl)cc1 (centres undefined) | 0 | 0 | 2 | / | 7 | 7
COCCNC(=O)C1(C)CCN(C(=O)/C=C/c2ccccc2)C1 (centres undefined) | / | / | / | / | / | -9
CCOc1ccc(C=Nc2cccc3ncccc23)cc1 | 4 | 1 | 1 | -12 | 9 | -4
O=C(NC1CCCCC1)c1cccc2c1C(=O)c1ccc(N3CCC(Cc4ccccc4)CC3)cc1S2(=O)=O | / | 62* | / | / | / | -379
Cc1cc(C)cc(N(C(=O)c2csnn2)C(C(=O)NC2CCCC2)c2ccccn2)c1 (centres undefined) | 0 | -5 | 0 | / | -1 | 10
CC(=O)Nc1ccc(NC(=O)CCNC(=O)c2ccccc2Cl)cc1 | -7 | -7 | 1 | / | -14 | -1
COc1cc(C(C)=O)ccc1OCCCOc1cccc2cccnc12 | 3 | -3 | -3 | / | 0 | 1
CCOc1cccc(C(=O)NC(=S)Nc2cccnc2)c1 | 9 | 0 | 2 | -5 | 10 | 2
COc1ccc(S(=O)(=O)N2CCC[C@@H]2C(=O)N2CCC[C@H]2C(=O)NCc2ccncc2)cc1C | / | / | / | / | / | -8
O=C(NCC1CCCO1)C1CCN(S(=O)(=O)c2ccccc2)CC1 (centres undefined) | 5 | 3 | 1 | -8 | 4 | 4
C=CCn1c(Cc2nc3ccccc3[nH]2)n[nH]c1=S | 2 | -2 | -51* | -16 | -7 | -7
CN(C)c1ccc(/C=C/C(=O)c2cccc(Br)c2)cc1 | 46* | -21 | ? | 144* | 14 | -396
Cc1ccc(S(=O)(=O)CCSc2nc(C)cc(C(F)(F)F)c2C#N)cc1 | -13 | -14 | -54* | -103 | -33 | -10
Cc1cccc(S(=O)(=O)C(C#N)c2nc3ccccc3nc2N2CCCC2)c1 (centres undefined) | 26 | 13 | -9 | 92* | 11 | -8
Cc1ccc(CNC(=O)CC(C)S(=O)(=O)c2ccc3c(c2)NC(=O)CO3)cc1 (centres undefined) | 0 | 0 | 4 | / | -5 | 1
Cc1nc2c3ccccc3nc(NNC(=O)CCC(=O)NCCC(C)C)n2n1 | 5 | -3 | -4 | -7 | 11 | 10
Cc1ccc(C(=O)/C=C/c2ccc(-c3ccc(C)cc3)o2)cc1 | -6 | -5 | -1 | -19 | -9 | -26
CCCC1c2ccc(C)n2CCN1C(=O)Nc1ccccc1Cl (centres undefined) | 41* | 21 | 0 | 13 | 45* | 11
Cc1ccc(CN(C)C(=O)CC2C(=O)NCCN2CC2CCCCC2)cc1 (centres undefined) | 7 | 0 | -48* | -9 | 1 | -2
N#C/C(=C\N1CCN(Cc2ccc3c(c2)OCO3)CC1)c1nc2ccccc2s1 | -44 | -70 | ? | -93 | -92 | -66
COc1cccc(=O)c2c(C)oc(C)c12 | 20 | 17 | -71* | 18 | 17 | -2
CCCCN1C(=O)C(CC(=O)NC2CCCCC2)CC(C(=O)N(C(C)C)C(C)C)=C1C (centres undefined) | / | / | / | / | / | 1
CCOc1ccc(S(=O)(=O)Nc2nc3ccccc3nc2-n2ccc(=NC(=O)c3cccs3)cc2)cc1 | -3 | 2 | -4 | -38 | 2 | -9
CC(C)(C)c1ccc(NC(=O)c2ccc(=O)[nH]n2)cc1 | -2 | 7 | 1 | / | -23 | 0
O=C(COc1ccc(Cl)cc1)NCc1ccncc1 | 1 | -4 | 1 | -10 | 3 | -5
SMILES | BCLXL inh | GLD-1 TGE inh | MEX-5 binding | EBV gp42 inh | MCL1-BIM inh | eLon inh
Cc1ccc(S(=O)(=O)NCC(=O)OC(C)C(=O)NC2CCCCC2C)cc1C (centres undefined) | / | / | / | / | / | 0
Oc1ccc(C2C[C@H]3CC[C@@H]2C3)cc1O (some centres undefined) | 12 | 4 | -65* | / | 25 | 1
N#C/C(=C/C1=C(N2CCOCC2)C(=C/c2cccc([N+](=O)[O-])c2)/CC1)C(=O)Nc1ccccc1F | / | / | / | / | / | -25
Cc1ccc(/C=C2/C(=O)c3ccc(C(=O)O)cc3C2=O)o1 | / | / | -26* | -14 | / | 0
O=C(NCc1ccco1)Nc1ccc(OC(F)(F)F)cc1 | 30* | 1 | 0 | -15 | 31 | -3
CC(=O)N(C)c1ccc(N=Nc2c(C)[nH]n(-c3ccccc3)c2=O)cc1 | 0 | -2 | -2 | / | 0 | -5
O=C(OC1CCCCC1)c1ccc2c(c1)C1C=CCC1C(C(=O)O)N2 (centres undefined) | / | / | / | 88* | / | /
Cc1cccc(OCC(=O)OCC(=O)Nc2sccc2C(N)=O)c1 | / | 2 | / | / | / | -1
CCOC(=O)c1ccc(NC(=S)N(CCCN2CCCC(C)C2)Cc2ccco2)cc1 (centres undefined) | -1 | 3 | -2 | -3 | -2 | 1
Cc1ccc(S(=O)(=O)c2c(N)n(Cc3ccco3)c3nc4ccccc4nc23)cc1C | 32* | 20 | 2 | 4 | 15 | -52
O=C(Nc1ccc2nc3ccccc3nc2c1)c1ccc(Br)cc1 | 30 | 5 | -13 | -32 | 24 | -1
Cc1ccc(/C=C/C(=O)Nc2cc(=O)n(C)c(=O)n2C)o1 | 33* | 27 | -15 | -5 | 37 | -6
CS(=O)(=O)Nc1ccc(C(=O)NCCc2ccccc2)cc1 | 145* | -5 | -1 | -2 | 6 | 2
CCN1/C(=C/C=C/c2oc3ccc4ccccc4c3[n+]2CC)Oc2ccc3ccccc3c21 | 80* | -69 | 5 | 162* | 135* | /
CC1(C)N([O-])c2cc([N+](=O)[O-])ccc2[N+]1=O | 35* | 8 | / | -16 | 45* | /
O=c1[nH]c(/C=C\c2ccc(O)c(O)c2)nc(O)c1[N+](=O)[O-] | / | / | -30* | / | / | 18
O=C(N/C(=C/c1ccc(Br)cc1)C(=O)N1CCOCC1)c1ccco1 | 3 | 5 | -4 | / | 4 | 4
CN1C2C=C3C(C#N)=C(N)C(C#N)(C#N)[C@H](c4c(F)cccc4F)[C@H]3C1CC2 (some centres undefined) | 19 | 26 | -6 | -21 | 17 | 8
Cn1ncc(Cl)c1C(=O)Nc1cccc(Cl)c1 | 15 | 3 | -1 | -18 | 21 | 0
Oc1ccc(N=Nc2n[nH]c(-c3ccccc3)n2)cc1 | 2 | -12 | -37* | -7 | -2 | -10
CCOC(=O)C(=O)/C(=C\N(C)C)c1onc(-c2ccccc2)c1C(=O)OC | -8 | -10 | 1 | 132* | -2 | 1
COC(=O)CC1(C(=O)OC)Nc2cc(Cl)c(Cl)cc2S(=O)(=O)N1O (centres undefined) | / | / | / | / | / | 9
O=C(Nc1ccccc1N1CCOCC1)c1cc(=O)[nH]c2ccccc12 | 17 | 1 | / | / | 16 | 1
O=C(O)CCCNc1cc(N2CCC3(CC2)OCCO3)c2noc3c2c1C(=O)c1ccccc1-3 | 71* | 21 | / | 13 | 90* | /
COC(=O)c1ccc(S(=O)(=O)N2C3CCC2CC(NC(=O)NC2CCCCC2)C3)cc1 (centres undefined) | -1 | -2 | -1 | -15 | 1 | -7
Cc1cc(O)cc2c1C(=O)/C(=C/c1ccco1)O2 | 63* | 50* | -42* | / | 48* | -26
